“And” between values parts separate entries of the source, which are not always exact repeats. Equal values may be shown once. The source made the active and inactive calls.
Assay: PSAC antagonists in infected red cells, primary screen, cell-based, P. falciparum Indochina, OD700, 18 h (AID 1157)
Details: P. falciparum Indochina infected erythrocytes, osmotic lysis OD700, 18 h; higher = more signal, called active from +8 up or from −8 down

z-score, inactive:
CC(CO)N1C(=O)[C@@H]2C3C(=O)OCCC=C[C@H]3OC23C=CCN(c2ccc(Cl)cc2)C(=O)[C@@H]13 (some centres undefined) 0.817 and 0.0372, CCOC(=O)NN=C1C[C@@H](O)[C@@H](O)[C@@H]2[C@@H]3C(=O)N(Cc4ccc5c(c4)OCO5)C(=O)[C@@H]3CC[C@@H]12 0.574, C=CCN(C(=O)C(c1cccs1)N(C(=O)/C=C\C(=O)O)c1ccc(CCO)cc1)C(C)(C)C (centres undefined) 0.0097 and 0.232, C=CCN(C(=O)C(c1cccs1)N(C(=O)/C=C\C(=O)O)c1c(Cl)cccc1CO)C(C)(C)C (centres undefined) -0.134 and -0.0608, C=CCN(CCCCC)C(=O)C1N(c2c(Cl)cccc2CO)C(=O)C2C(C(=O)O)C3C=CC21O3 (centres undefined) 0.188 and -0.058, C=CCN(CCCC)C(=O)C(c1cccs1)N(CCOCCO)C(=O)/C=C\C(=O)O (centres undefined) -1.22 and -1.27, CCCCCN1CC=CC23O[C@@H]4C=CCCOC(=O)C4[C@H]2C(=O)N(C(C)CO)[C@@H]3C1=O (some centres undefined) 0.0882 and 0.454, COC(=O)[C@H](C)NC(=O)CCC1CC(OC(=O)NCCc2ccc(F)cc2)CC2(CCCC(COC(=O)NCCCN3CCCC3=O)O2)O1 (some centres undefined) 0.298, COC(=O)C1=C(C)N(Cc2ccccc2)C2=C(C(C)=O)C[C@@](O)(C(=O)OC)C(=O)N2[C@@H]1c1ccccc1 -1.62 and -0.838, C=CCN(CCCCC)C(=O)C(c1cccs1)N(C(=O)/C=C\C(=O)O)c1c(Cl)cccc1CO (centres undefined) 0.257 and 0.404, CC(C)CON=C1C[C@@H](O)[C@@H](O)[C@@H]2[C@@H]3C(=O)N(c4cccc(Oc5ccccc5)c4)C(=O)[C@@H]3CC[C@H]12 0.158, C=CCN(C(=O)C(c1cccs1)N(C(=O)/C=C\C(=O)O)C(C)(C)CO)c1ccc(OC)cc1 (centres undefined) -1.05 and -1.12, CCCNC(=O)OC[C@H]1O[C@H](CCON=C(C)CCN2CCc3nc(-c4ccccc4)c(-c4ccccc4)cc3C2)C=C[C@@H]1Oc1ccc(OC)cc1 0.441, C=CC[C@@H](O)c1ccc(O)c(F)c1 0.476 and -2.12, C=CCN(Cc1ccccc1)C(=O)C(c1cccs1)N(C(=O)/C=C\C(=O)O)c1c(Cl)cccc1CO (centres undefined) 0.306 and 0.109, CC(C)[Si]1(C(C)C)OCc2cc(CCCc3cc4c(c(CCc5ccccc5)n3)[Si](C(C)C)(C(C)C)OC4)nc(CCc3ccccc3)c21 -0.788 and -0.406, COC(=O)[C@@]1(Cc2ccc(F)cc2)[C@H]2c3cc(C(=O)N4CCCC4)n(Cc4c(CO)[nH]cc(C)c4=O)c3C[C@H]2CN1C(=O)c1ccccc1 0.398 and 0.57, C=CCN(C(=O)C1N(c2ccc(CCO)cc2)C(=O)C2C(C(=O)O)C3C=CC21O3)c1ccc(OC)cc1 (centres undefined) 0.258 and 0.284, C=CCN(C(=O)C1N(CCOCCO)C(=O)C2C(C(=O)O)C3C=CC21O3)C(C)(C)C (centres undefined) -0.305 and -0.108, CCOC(=O)c1ccc(NC(=O)O[C@H]2[C@H](OC(=O)Nc3ccccc3)[C@H](OC(=O)Nc3ccccc3)[C@@H](OC)O[C@@H]2CO)cc1 1.23 and 1.89, CC(C)=NOCc1ccc(-c2cn([C@@H]3COC[C@H]3O)nn2)cc1 0.296, C[C@@H]1CC[C@H]2C(=O)O[C@H](CN=[N+]=[N-])CN2[C@H]1c1ccc(Br)cc1 -0.12 and 0.491, C=CCN1C(=O)[C@]2(O[C@H](CCn3cc(CCO)nn3)[C@@H]([Si](C)(C)c3ccc(OC)cc3)[C@@H]2C)c2cc(N3C(=O)c4cccc5cccc3c45)ccc21 2.04 and 1.7, CC(CO)N1C(=O)[C@@H]2C3C(=O)OCCC=C[C@H]3OC23C=CCN(Cc2ccccc2)C(=O)[C@@H]13 (some centres undefined) 0.403 and 0.258, C=CCN(C(=O)C1N(c2c(Cl)cccc2CO)C(=O)C2C(C(=O)O)C3C=CC21O3)C(C)(C)C (centres undefined) 0.604 and -1.54, O=C1C[C@]2(c3ccc([N+](=O)[O-])cc3)C(=O)N(Cc3ccccc3)c3cc(CO)ccc3[C@H]2N1C1CCCCC1 -0.434 and -0.166, C[C@@H](ON=C1[C@H]2CCn3c(=O)n(-c4ccccc4)c(=O)n3[C@H]2[C@H](O)[C@@H]2O[C@H]12)c1cn([C@H](CO)Cc2ccccc2)nn1 0.367, C=CCN(CCCC)C(=O)C1N(C(C)(C)CO)C(=O)C2C(C(=O)O)C3C=CC21O3 (centres undefined) 0.0135 and -0.109, COC(=O)[C@@]1(Cc2ccccc2)[C@H]2c3cc(C(=O)N(C)C)n(C[C@H](O)CO)c3C[C@H]2CN1C(=O)c1ccccc1 0.789 and 0.446, C[C@@H]1CN2[C@@H](CC[C@@H](C)[C@@H]2c2ccc(Br)cc2)C(=O)O1 0.125 and -1.18, COC(=O)C1=C(C)N(Cc2ccccc2)[C@]23O[C@](C(=O)OC)(C(=O)N2[C@@H]1c1ccccc1)[C@@H](C(=O)OC)[C@H]3C(=O)OC -0.022 and 0.17, C=CCN(Cc1ccccc1)C(=O)C1N(c2ccc(CCO)cc2)C(=O)C2C(C(=O)O)C3C=CC21O3 (centres undefined) -0.157 and 0.382, CCOC(=O)C[C@H]1[C@H](OC(=O)c2ccccc2-c2ccccc2)[C@@H](NC(=O)Cc2ccc(OC)cc2)c2cc(OCCCO)ccc2N1C(=O)c1ccc2ccccc2n1 0.329 and 0.627, CC(C)CCN1CCc2nc(-c3ccccc3)c3c(c2C1)CO[C@@H](C)C3 0.0992, CCOC(=O)[C@@H]1CC=C2CC1C(=O)N1CCC[C@@H]1[C@H]2O[Si](C)(C)C(C)(C)C (some centres undefined) -0.0374 and 0.133, COC(=O)[C@@]1(Cc2ccc(OC)cc2)[C@H]2c3cc(C(=O)N(C)C)n(Cc4ccc(O)c(OC)c4)c3C[C@H]2CN1C(=O)c1ccccc1 0.642 and 1.38, CO[C@H]1COC(=O)CC=C[C@H](C)[C@H](OC)COC(=O)[C@@H](C)COC(=O)CC=C[C@@H]1C -0.0153 and 0.179, CCOC(=O)C[C@H]1[C@H](OC(=O)c2ccccc2-c2ccccc2)[C@@H](NC(=O)c2ccccc2)c2cc(OCCCO)ccc2N1C(=O)c1ccc2ccccc2n1 0.353 and 0.188, C=CCN(CCCC)C(=O)C1N(c2c(Cl)cccc2CO)C(=O)C2C(C(=O)O)C3C=CC21O3 (centres undefined) 0.162 and 0.432

— PubChem BioAssay
